High-throughput results deposited in PubChem by several laboratories.
Ba/F3 V617F tox: reduced viability of JAK2V617F-dependent Ba/F3 cells, primary screen, JAK2V617F inhibitor project, cell-based, Ba/F3 EpoR-JAK2V617F, luminescence; ATP luminescence; inhibition, % at 5.6 µM; hit rate 1.1% among 220,000;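 active means inhibition above the campaign mean plus 3 SD over all tested compounds, cut at about 24% in these data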;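 further: cytokine-independent growth of Ba/F3 cells driven by EpoR plus mutant JAK2; 0% = DMSO-treated cells and 100% = JAK inhibitor I control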
KLF5 inhibitor: KLF5 expression inhibitors, primary screen, DLD-1 cells, luminescence; hit rate 0.23% among 290,000; inhibition, % at 5 µM; DLD-1 KLF5 promoter-luciferase reporter;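 active means inhibition above a per-plate limit of that plate's mean compound inhibition plus 3 SD, cut at about 60% in these data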;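 further: 0% = DMSO wells and 100% = LY294002 at 200 µM; higher means less KLF5 promoter-driven luciferase light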
APP 5UTR inh: inhibitors of APP translation via 5'UTR reporter, primary screen, APP 5'UTR luciferase, SH-SY5Y cells; SH-SY5Y APP 5'UTR-luciferase reporter, luminescence; inhibition, % at 2 µM; hit rate 0.82% among 190,000; AID 1285, 2008;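 active means inhibition above a set limit, derived from the sample mean plus 3 SD, cut at about 45% in these data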
IEC-6 tox-1: cytotoxicity in IEC-6 intestinal epithelial cells, primary screen, cytotoxicity control for KLF5 inhibitor project, cell-based, luminescence; AID 1825, 2009; IEC-6 cytotoxicity, luminescence viability; hit rate 0.78% among 290,000; inhibition, % at 5 µM;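 further: 0% = plate median of test compound wells and 100% = cytotoxic reference compound wells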
BaF3 parental: parental Ba/F3 cell viability inhibition, counter-screen for JAK2V617F inhibitor project, murine pro-B, CellTiter-Glo luminescence; CellTiter-Glo ATP luminescence; inhibition, % at 5.6 µM; hit rate 1.1% among 220,000; AID 1486, 2009;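 active means inhibition above a per-campaign cutoff, the mean inhibition of all tested compounds plus 3 SD, cut at about 27% in these data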;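 further: 0% = DMSO wells and 100% = JAK Inhibitor I control wells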
KLF5 inh confirm: KLF5 expression inhibitors, confirmation, DLD-1 cells, luminescence; AID 1834, 2009; inhibition, % at 4 µM; DLD-1 KLF5 promoter firefly luciferase reporter; hit rate 79% among 610; shares compounds with KLF5 inhibitor;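 active means inhibition above a set limit taken from the earlier primary screen, cut at about 63% in these data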;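 further: 0% = DMSO wells and 100% = LY294002 at 200 µM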
IEC-6 tox-2: cytotoxicity in rat IEC-6 cells, cytotoxicity control for KLF5 inhibitor project, cell-based, luminescence, triplicate | hit rate 56% among 610 | IEC-6 rat intestinal cells, viability luminescence | inhibition, % at 4 µM | shares compounds with KLF5 inhibitor; in the data active means inhibition above about 23%;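 further: cells exposed to compounds for 48 hours before viability read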
IEC-6 tox confirm: cytotoxic compounds in IEC-6 epithelial cells, confirmation, cytotoxicity control, cell-based, luminescence | inhibition, % at 5 µM | AID 1907, 2009 | hit rate 63% among 1,900 | shares compounds with IEC-6 tox-1 | IEC-6 rat intestinal epithelial viability;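 further: 0% = vehicle and 100% = reference cytotoxic drug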
An asterisk follows results filed as active; . = no result given. A selection: hits, their analogues and other compounds. The true share with any hit is near 1.9%. Unless noted, no stated cut-off is given here; in the data, active means inhibition above about 22%; inactive means the rest.

SMILES	Ba/F3 V617F tox	KLF5 inhibitor	APP 5UTR inh	IEC-6 tox-1	BaF3 parental	KLF5 inh confirm	IEC-6 tox-2	IEC-6 tox confirm
CC(=O)N(C)C1=C(N2CCOCC2)C(=O)c2ccccc2C1=O	101.0*	85.4*	-3.3	-1.7	101.3*	84.3*	15.2	.
COc1ccccc1/C=N\NC(=O)c1c(C)nc2ccc(Cl)cn12	.	-6.5	.	7.7	.	.	.	.
COc1ccc2c(COC(=O)c3cccc(S(=O)(=O)NCC(C)C)c3)cc(=O)oc2c1	.	-9.5	.	-8.8	.	.	.	.
CCC(Oc1cc(Cl)ccc1Cl)C(=O)N1CCCN(C)CC1 (centres undefined)	.	-8.6	.	3.3	.	.	.	.
COc1cccc(C(=O)Nc2ccc(N3CCN(C(=O)c4cccs4)CC3)cc2)c1	.	63.4*	.	77.3*	.	55.7	35.1*	34.5*
O=C(N/N=C/c1c(O)ccc2ccccc12)c1cccnc1	.	82.2*	.	75.3*	.	81.1*	19.7	18.7
COc1ccccc1C(=O)Nc1nc2ccccc2[nH]1	.	101.1*	.	79.5*	.	104.7*	58.4*	69.0*
Fc1ccc(-c2nnc(NC3=NCCCCC3)o2)cc1	10.5	72.5*	-44.9	11.8	11.3	40.8	1.1	.
CCn1c(SCC#N)nc2ccccc2c1=O	-0.3	-11.9	.	6.1	-1.5	.	.	.
CC(C)Oc1ccccc1C1CC(=O)Nc2cc3c(cc21)OCCO3 (centres undefined)	74.2*	80.1*	94.8*	88.4*	78.3*	98.4*	89.9*	56.0*
O=CN1CCN(C(C(=O)NC2CCCC2)c2cc3c(cc2[N+](=O)[O-])OCO3)CC1 (centres undefined)	1.6	-37.6	-20.4	-8.2	8.6	.	.	.
O=S(=O)(NC1CCCC1)c1ccc(S(=O)(=O)N2CCc3ccccc32)cc1	19.5	2.3	-27.0	9.6	15.1	.	.	.
COc1ccc(Br)cc1C1Nc2ccccc2C(=O)N1NC(=O)c1ccncc1 (centres undefined)	4.2	-6.0	1.1	4.9	6.2	.	.	.
Brc1ccc(C2=Nn3c(nnc3-c3n[nH]c4c3CCC4)SC2)cc1	75.0*	67.5*	94.4*	77.4*	80.5*	67.4*	62.8*	58.8*
C=CCNC(=O)C1CC(=O)N(c2ccc(OCc3ccc(F)cc3)cc2)C1 (centres undefined)	.	-117.2	.	1.8	.	.	.	.
CC(C)(C)c1ccc(-c2noc(CCC(=O)NCC3CCCO3)n2)cc1 (centres undefined)	-4.5	73.6*	59.7*	-1.0	4.9	67.3*	6.7	.
Cc1ccc(-c2ccc(=O)n(CCC(=O)N3CCN(c4ccccc4)CC3)n2)cc1	.	-18.8	.	10.0	.	.	.	.
CC(C)(C)c1ccc(-c2noc(CCC(N)=O)n2)cc1	4.6	86.2*	71.7*	6.2	6.3	85.4*	-3.7	.
COc1ccc(C2CC(=O)N3C(=C2C#N)SCC3(O)c2ccccc2)cc1 (centres undefined)	-5.1	0.9	-20.5	5.2	-0.7	.	.	.
CCCNC1=C(N(C(C)=O)c2cccc(F)c2)C(=O)c2ccccc2C1=O	101.1*	96.3*	49.0*	64.6*	104.5*	50.6	53.2*	41.5*
CC(=O)c1cccc(Nc2c3c(nc4ccccc24)CCC3)c1	.	64.8*	.	75.3*	.	102.0*	51.0*	51.0*
CCOc1cc2[nH]c(=S)n(Cc3ccc(C(=O)NCCCN(CC)CC)cc3)c(=O)c2cc1OCC	.	-52.5	.	-7.7	.	.	.	.
Cn1cnc([N+](=O)[O-])c1NC(C)(C)C	2.4	-33.7	-0.9	-0.6	8.7	.	.	.
COc1ccc2c(c1)C(C)=CC(C)(C)N2S(=O)(=O)c1ccc(C)cc1	70.5*	87.3*	84.3*	80.6*	74.3*	87.5*	55.3*	53.2*
Cc1ccc2nc(-c3ccccc3)cn2c1	15.2	84.2*	-2.7	16.5	15.1	76.6*	23.2*	.
SMILES	Ba/F3 V617F tox	KLF5 inhibitor	APP 5UTR inh	IEC-6 tox-1	BaF3 parental	KLF5 inh confirm	IEC-6 tox-2	IEC-6 tox confirm
CCOC(=O)COc1cccc2c(=O)n(CC(=O)NCc3ccc(F)cc3)ccc12	72.2*	62.5*	.	7.2	68.5*	80.4*	22.6*	.
Cc1cc2nc(-c3ccc[nH]c3=O)[nH]c2cc1C	.	82.9*	.	39.8*	.	61.4	16.4	33.2*
CCn1c(C)nc2cc(-c3nc4n(n3)Cc3ccccc3-4)ccc21	48.0*	112.4*	84.7*	32.6*	42.4*	110.3*	38.6*	42.9*
COc1cccc(-n2nnc3c(=O)n(CC(=O)N4CCC(Cc5ccccc5)CC4)cnc32)c1	-2.3	-19.9	6.5	-10.0	0.0	.	.	.
CN(C)c1ncnc2c1ncn2C1OC(CO)C(O)C1O (centres undefined)	7.6	65.1*	39.6	50.9*	13.2	70.1*	48.1*	70.6*
CCOc1ccc(C2=Nn3c(nnc3-c3ccccc3OC)SC2)cc1	96.0*	82.5*	94.9*	95.5*	93.1*	94.2*	84.1*	82.9*
CCCCC/C=N/NC(=O)c1[nH]c2ccc([N+](=O)[O-])cc2c1C	-1.0	-1.8	.	9.2	2.3	.	.	.
Cc1ccc(-c2nnc(SCC(=O)Nc3ccccc3F)o2)cc1	14.5	99.6*	35.6	28.3*	20.9	66.0*	5.4	16.6
COc1cc2c(c(OC)c1OC)-c1ccc(OC)c(=O)cc1[C@@H](N(C)CC#CCO)CC2	.	81.2*	.	93.0*	.	92.4*	74.6*	74.4*
Fc1ccc2nc(C3CCN(Cc4nc(CC5CC5)no4)CC3)[nH]c2c1	-1.4	-8.6	-6.5	-6.6	6.9	.	.	.
COc1cc(CNC2CCCCCC2)cc(OC)c1OC	-1.6	-22.7	-13.9	-2.5	3.6	.	.	.
O=c1c2ccccc2cnn1-c1nc2ccccc2[nH]1	64.8*	105.3*	69.3*	53.5*	64.7*	100.3*	52.1*	60.0*
COC(=O)c1ccc(Oc2cc(C)nc(-n3nc(C)cc3C)n2)cc1	74.4*	82.0*	93.5*	23.1*	65.8*	80.6*	19.9	45.3*
C#Cc1ccc([C@@H]2C=C(C(=O)N3CCN(Cc4ccccc4)CC3)O[C@H](OCCCCO)C2)cc1	93.9*	66.0*	-17.7	17.9	87.5*	72.9*	2.8	.
COc1cccc(N2CCN(C(=O)c3ccc(CS(=O)c4ccccc4Cl)o3)CC2)c1 (centres undefined)	.	74.5*	.	89.9*	.	84.2*	62.4*	60.0*
